# Marburg entry inh = blocks Marburg virus binding to or entry into cells | Marburg virus pseudotyped entry inhibition, cell reporter | Potency, µM (doses to about 37.8 µM), for the others: top-dose activity change, negative = inhibition, usual class: inhibitors | 300,000 tested, 1.8% active; calls by dose curve; tested in HEK293 cells; further: potency means the concentration at half of the fitted maximal effect; on the % scale 0 is the no-effect control and ±100 the full control effect
# FMDV inh = blocks foot and mouth disease virus; 410,000 tested, 1.2% active; Potency, µM (doses to about 57.9 µM), without a hit: top-dose activity change, negative = inhibition, actives largely listed as inhibitors; FMDV antiviral cell-based qHTS; AID 1159524; calls by dose curve; tested in HEK293T cells; further: read-out not given here; potency means the concentration at half of the fitted maximal effect; on the % scale 0 is the no-effect control and ±100 the full control effect; nearly all actives have a fitted effect of over 45% in size
# HCV inh = blocks hepatitis C virus. Potency, µM (series often up to 41.8 µM), for the others: at the highest dose activity change, negative = inhibition, hits mostly inhibitors. 340,000 tested, 3.4% active. Huh7.5.1 HCVcc-Cre infection, luciferase reporter, 44 h; active means well fitted inhibition curve with a large enough effect; inconclusive means small, poorly fitted or top-dose-only effect, or another doubt; inactive means no such curve, though single readings can be large or run the other way; further: potency means the concentration at half of the fitted maximal effect; on the % scale 0 is the no-effect control and ±100 the full control effect
#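 Reporter virus HCVcc-Cre (~0.5 moi) infects cells exposed to compound; seeding density 1,000 cells/well with 4 h settling beforehand. Luminescence, 15 sec read, taken 44 h post-infection following a 15 min RT substrate incubation.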
# Lassa entry inh = Lassa virus entry inhibition; Lassa virus pseudotype entry inhibition, cell reporter; Potency, µM (top dose mostly 37.9 µM), without a hit: at the highest dose activity change, negative = inhibition, hits mostly inhibitors; 300,000 tested, 1.2% active; AID 540256; calls by dose curve; tested in HEK293 cells; further: potency means the concentration at half of the fitted maximal effect; on the % scale 0 is the no-effect control and ±100 the full control effect; nearly all actives have a fitted effect of over 50% in size
# CHX counter = affects cycloheximide protein synthesis inhibition readout, counter-screen. cell reporter, cycloheximide protein synthesis inhibition counterscreen. max response, %. 300,000 tested, 12% active. AID 2314; in the data active means max response mostly above about 13%, no sharp cut-off; inactive means mostly below about 14%; further: read at 38.3 µM for the half of the compounds with a filed dose; 0% is about no effect
# Shiga toxin inh = blocks Shiga toxin action in Vero cells. Vero cells, Shiga toxin protein synthesis inhibition reporter. inhibition, % at 38.7 µM. 290,000 tested, 9.2% active. AID 2315; in the data active means inhibition mostly above about 28%, no sharp cut-off; inactive means mostly below about 43%; further: 0% is about no effect
# * hit, by the source's call; ? = inconclusive; . = no result given; [ ] = dose if it differs, or a comment. The list is not random: actives were taken first. Their share in the collection is about 13%.
SMILES,Marburg entry inh,FMDV inh,HCV inh,Lassa entry inh,CHX counter,Shiga toxin inh
Cn1nnnc1Sc1ncnc2scc(-c3ccc(Br)cc3)c12,.,18µM*,.,.,.,.
CCN1c2ccccc2-c2nc(SCC(=O)NCc3ccc(Cl)cc3)ncc2S1(=O)=O,.,-21%,.,?,.,.
Cc1sc2ncnc(N3CCN(c4ncccn4)CC3)c2c1C,?,?,-29%,?,-3,-22
COc1ccc(CNC(=O)Nc2cccc(C)c2)cc1,-10%,63%,0%,-14%,22*,78
C=C(C)CSc1ncc(-c2cccc(C(F)(F)F)c2)cn1,-8%,-14%,-1%,4%,2,-2
COc1ccccc1CNCc1cccc(Oc2ccccc2)c1,11µM*,-23%,-4%,-15%[46.1 µM],7,12
O=C(N[C@H]1CP(=O)(Oc2ccccc2)O[C@H](COCc2ccccc2)[C@H]1O)C(Cl)(Cl)Cl (some centres undefined),.,5%,-9%,.,25*,-2
COc1ccc(-n2c(C)c(C)c3c(NCCCO)ncnc32)cc1,?,42%,-18%,?,43*,71*
O=C(NC1CCCCC1)N1CCCc2ccccc21,0%,-7%,1%,6%,-1,-2
COC(=O)/C(=C1/Oc2ccc(C(C)(C)C)cc2S1)C(F)(F)F,2%,44%,6%,-1%,50*,10
CCCN(CCC)S(=O)(=O)c1cccc(C(=O)Nc2ccc3c(c2)OCO3)c1,.,-15%,?,.,9,-20
O=[N+]([O-])c1nn(-c2ccc3c(c2)OCCO3)n(O)c1=NCc1ccc(F)cc1Cl,24%[46.1 µM],27%,23%,?,50*,131*
COc1ccc2c(c1)O/C(=C\c1ccccc1C)C2=O,0%[46.1 µM],30%,-23%,-28%[46.1 µM],31*,66*
Cc1cc(NC(=O)CCl)on1,-17%[46.1 µM],?,?,-19%,1,11
CCOC(=O)C1=CN(Cc2cccc(F)c2)S(=O)(=O)N(CC)C1c1ccc2ccccc2c1 (centres undefined),.,-16%,-27%,.,.,.
Cc1c(C(=O)NCCn2ccc3ccccc32)cccc1[N+](=O)[O-],.,-16%,-4%,.,4,-4
COCCC(=O)N1CCC(Oc2ccc(C(=O)N(C)CCCC3CCCC3)cc2)CC1,.,1%,?,.,26*,57*
Clc1cc(Cl)c2nc(N3CCOCC3)sc2c1,20%,30%,6%,21%,31*,51*
Cc1oc(C(=O)O)cc1CSCc1cc(C(=O)O)c(C)o1,16%,3%,6%,28%,12*,16
CC(C)CC(=O)Nc1c2c(nn1-c1ccc(F)cc1)CS(=O)C2 (centres undefined),.,-17%,21%,.,24*,19
COc1ccc(CN(C)C[C@@H]2OCCCC[C@@H](C)Oc3ccc(N(C)C)cc3C(=O)N([C@H](C)CO)C[C@@H]2C)cc1,.,-24%,.,.,.,.
Cc1nc(Cl)sc1C(=O)Nc1ccccc1,17%,21%,-1%,?,11*,21
O=[N+]([O-])c1cc2c(cc1/C=N\NS(=O)(=O)c1ccccc1)OCO2,?,.,8%,-28%,-1,-8
CC(C)(C)c1ccc(OCCOc2ccc(C(C)(C)C)cc2NC=O)c(NC=O)c1,.,?,10µM*,.,5,-4
O=C(Nc1ccc(Cl)cc1)ON=C1CCCC1,?,24%,1%,-12%,40*,56*
SMILES,Marburg entry inh,FMDV inh,HCV inh,Lassa entry inh,CHX counter,Shiga toxin inh
COc1ccc(CNC(=S)Nc2cccc(OC)c2)cc1,?,28%,-11%,?,-3,9
COc1ccc(NC(=O)c2cc(C3CCCCN3C(=O)c3ccc4c(c3)CCO4)on2)c(C)c1 (centres undefined),.,22%,.,.,.,.
COc1ccc(N2CCN(C(=O)c3cc4c(s3)CCCCC4)CC2)cc1,.,-3%,-28%,.,.,.
O=C(CCN1C(=O)C2C3C=CC(C3)C2C1=O)N1CCN(c2ccccn2)CC1 (centres undefined),1%,2%,-8%,-23%,-3,-8
CSc1ccc(CSCC(=O)N2CCN(S(=O)(=O)c3ccc(C)cc3C)CC2)cc1,.,?,8.9µM*,.,.,.
CCc1ccc2nc(N3C(=O)C(O)=C(C(=O)c4ccco4)C3c3cccs3)sc2c1 (centres undefined),?,26%,?,-17%,29*,59*
O=C(Nc1ccc(Br)cn1)c1cccc(-c2cc3ccccc3oc2=O)c1,?,-34%,7%,?,41*,49*
C[C@@H](C(=O)Nc1ccc2ccccc2c1)[C@@H]1C[C@@]1(C)[C@@H](NC(=O)c1ccccc1)c1ccccc1,-29%,1%,4%[8.37 µM],1%,7,10
Fc1ccc(-c2nnc(Cc3nnc(-c4ccc(F)cc4)o3)o2)cc1,8%,-8%,5%,3%,-6,-9
COC(=O)CCC(C)N1CCC(Oc2ccc(C(=O)NCc3ccccn3)cc2)CC1 (centres undefined),.,-18%,7%,.,-1,-3
O=C(CNC(=O)c1cccc(OC(F)F)c1)OCn1nnc2ccccc2c1=O,7%[46.1 µM],30%,5%,-8%[46.1 µM],8,-12
O=C(CCl)Nc1ccccc1Sc1ccccc1,?,?,14%,?,-2,-8
CC1OC(CC(=O)O)CC2=C1C(=O)c1c(O)cccc1C2=O (centres undefined),0.5µM*,3.5µM*,0.56µM*,0.56µM*,.,.
CCOC(=O)[C@]12Cc3ccccc3[C@H]1N(C(C)C)C(=O)c1cc(OC)ccc12,.,28µM*,.,.,.,.
COc1ccc(-c2nn(-c3ccccc3)cc2/C=N/NC(=O)c2ccc3c(c2)OCO3)cc1,2%,.,.,.,14,59
O=C(Nc1ccc(S(=O)(=O)N2CCCC2)cc1)C1COc2ccccc2O1 (centres undefined),.,-15%,?,.,1,10
CCCCNC(=O)c1ccc(CS(=O)(=O)c2ccc(C)cc2)o1,?,-10%,8%,16µM*,-3,12
Oc1c(C=Nc2ccc(Cl)cn2)sc2ccccc12,?,-6%,9%,?,29*,14*
COc1ccc(NC(=O)C2CCCN2C(=O)NCc2ccccc2)cc1 (centres undefined),?,0%,6%,0%,-1,-15
CC1(C)SC(=S)N(/N=C/c2ccccc2)C1N(O)C(=O)Nc1ccc([N+](=O)[O-])cc1 (centres undefined),18µM*,4%,?,0%,14,31
CCOCCCNC(=O)/C(C#N)=C/c1cc(Br)c(O)c(Br)c1,.,?,-13%,.,2,-8
Cc1ccc(S(=O)(=O)CC(=O)c2ccccc2)cc1,22%,37%,16%,-13%,21,65
CC(=O)c1ccc(OC(C)c2nc3ccccc3s2)cc1 (centres undefined),7%[46.1 µM],4%,-18%,-22%,30*,75*
COc1ccccc1-c1cc(C(=O)NC(C)C)no1,?,51%,?,?,34*,83*

# Screens deposited in PubChem by National Center for Advancing Translational Sciences (NCATS).
